The whole screen tested about 340,000 compounds, of which about 1,000 (0.29%) were called active. These entries were drawn from the full list. Measured potencies and affinities stand elsewhere. A number with no mark means an inactive call. No stated cut-off is given here; in the data, inconclusive means inhibition above about 27% without an active follow-up result; inactive means below that.

As usually defined, the inhibition is the change of the read-out against control, counted positive when it falls.

This assay can be described thus: NS1A inhibition, H1N1 influenza, cell based functional assay (AID 504329). The settings on record: percent inhibition, at 12.5 µM, stronger effect = higher value.
Regarding `C=CCn1c(SCC(=O)C(C)(C)C)nnc1-c1ccccn1`, the inhibition was -6.69%.

For `COc1ccccc1N1CCN(S(=O)(=O)c2c(C(=O)N3CCOCC3)c(C)n(C)c2C)CC1`, the inhibition was 6.32%.

For the compound `CCCCCOc1ccc(C(O)C(CN2CCOCC2)c2ccccc2)cc1` (stereo not given), the inhibition is -5.3%.

Take `C[C@H](CO)N1C[C@H](C)[C@@H](CN(C)Cc2ccncc2)Oc2c(NS(=O)(=O)c3ccccc3)cccc2C1=O`: the inhibition is -17%.

As for `COc1ccc(NC(=O)CSc2n[nH]c(-c3ccco3)n2)cc1`, the inhibition was -5.29%.

Consider `COc1ccc(NC(=O)CSc2ccccn2)cc1`, for which the inhibition is 4.92%.

As to `Cc1ccc(C)c(NC(=O)CSc2n[nH]c(-c3ccncc3)n2)c1`, the inhibition is -3.36%.

In the case of `O=C(CSc1n[nH]c(-c2ccncc2)n1)Nc1ccc(F)cc1`, the inhibition was 0.02%.

Regarding `O=C(CSc1n[nH]c(-c2cccnc2)n1)Nc1ccc(Cl)cc1`, the inhibition is 2.6%.

For `O=C(CSc1n[nH]c(-c2ccco2)n1)Nc1ccc(F)cc1`, the inhibition is 7.45%.

As to `O=C(CSc1n[nH]c(-c2ccncc2)n1)Nc1ccc(Cl)cc1`, the inhibition was -0.89%.

`Cc1ccccc1NC(=O)CSc1n[nH]c(-c2ccccn2)n1`: the inhibition was -5.83%.

Consider `C[C@@H](NC(=O)Cn1cnc2c(NCc3ccccc3)ncnc21)c1cccc2ccccc12`, for which the inhibition was -9.17%.

Take `CCN(CC(=O)Nc1ccccc1C(F)(F)F)C(=O)CCS(=O)(=O)c1ccc(Cl)cc1`: the inhibition was -2.32%.

With `CC(C)CN(C(=O)CN(C)CC(=O)Nc1ccc(Cl)c(C(F)(F)F)c1)c1c(N)n(CC(C)C)c(=O)[nH]c1=O`, the inhibition was -3.46%.

Turning to `CN=C1CC(C)(C)CC(=O)/C1=C(/O)CCCN1C(=O)c2ccccc2C1=O`, the inhibition was -2.2%.

Regarding `CC12CCC(=O)N1C(C(=O)Nc1nc(-c3ccc(F)c(F)c3)cs1)CS2` (stereo not given), the inhibition is -0.9%.

With `Cc1cccc(NC(=S)NC2CC3CCCC(C2)N3CC(C)C)c1` (stereo not given), the inhibition is -0.58%.

As for `COc1cccc(CN2CC(C(=O)N(C)Cc3ccnc4ccccc34)CCC2=O)c1` (stereo not given), the inhibition is -0.38%.

Take `COc1cc2cc(CN(CCCN3CCOCC3)C(=O)Nc3ccccc3F)c(=O)[nH]c2cc1OC`: the inhibition is -7.1%.

`CCCCNC(=O)Cc1coc2ccc3ccccc3c12`: the inhibition was -8.22%.

Turning to `CCC(C)[C@H](NS(=O)(=O)c1ccc(C)cc1)C(=O)N1CCC(C(=O)N[C@H](C(=O)O)c2ccccc2)CC1` (stereo not given in full), the inhibition is -3.12%.

As to `COc1ccc2[nH]c3c(c2c1)CCN1C(=O)C(CC(=O)NCCCn2ccnc2)C[C@H](C(=O)N2CCOCC2)[C@@]31C` (stereo not given in full), the inhibition was -0.65%.

For `COc1ccc(S(=O)(=O)N2CN3CCN(C3)C2)cc1OC`, the inhibition is -1.61%.

For the compound `CC(=O)Nc1cccc(OCC(=O)NCCC2=CCCCC2)c1`, the inhibition is 5.18%.

Regarding `Cc1ccc(NC(=O)CSc2n[nH]c(-c3ccncc3)n2)cc1`, the inhibition was -14.5%.

For `Cc1ccc(NC(=O)CSc2n[nH]c(-c3ccco3)n2)cc1`, the inhibition is -7.19%.

For `CCC(C)(C)C1CCc2[nH]nc(C(=O)NCCCNC(=O)OC(C)(C)C)c2C1` (stereo not given), the inhibition was 7.94%.

Turning to `Cc1ccccc1CN1CCN(CC(=O)NCc2ccccc2)CC1`, the inhibition is -8.48%.

Turning to `COc1ccc(C2CC(=O)Oc3c(C(CCN4CCN(c5ccccc5)CC4)c4ccc(N(C)C)cc4)c(OC)cc(OC)c32)cc1` (stereo not given), the inhibition is 16.5%.

Regarding `COc1cc(C2CC(=O)Oc3c(C(CCN4CCOCC4)c4ccc(N(C)C)cc4)c(OC)cc(OC)c32)cc(OC)c1OC` (stereo not given), the inhibition was 19.5%.

Take `COc1cc(C2CC(=O)Oc3c(C(CCN4CCN(c5ccccc5)CC4)c4ccc(N(C)C)cc4)c(OC)cc(OC)c32)cc(OC)c1OC` (stereo not given): the inhibition is 18%.

Turning to `COc1ccc(C2CC(=O)Oc3c(C(CCN4CCOCC4)c4cc(OC)c(OC)c(OC)c4)c(OC)cc(OC)c32)cc1` (stereo not given), the inhibition is -11.8%.

As for `COc1cc(C(CCN2CCOCC2)c2c(OC)cc(OC)c3c2OC(=O)CC3c2ccc(N(C)C)cc2)cc(OC)c1OC` (stereo not given), the inhibition was 13.9%.

As to `COc1ccc(C(CCN2CCCC(C)C2)c2c(OC)cc(OC)c3c2OC(=O)CC3c2cc(OC)c(OC)c(OC)c2)cc1` (stereo not given), the inhibition is -7.41%.

In the case of `Cc1ccc(S(=O)(=O)NC(C)C(=O)Nc2ccc(C(N)=O)cc2)cc1` (stereo not given), the inhibition was 7.11%.

For `CN1C(=O)/C(=C\c2ccncc2)SC1=Nc1ccccc1`, the inhibition was 2.83%.

For the compound `CC(CCc1ccccc1)NC(=O)c1ccco1` (stereo not given), the inhibition is 18.9%.

Consider `COc1ccc(N=c2oc3c(OC)cccc3cc2C(=O)NCc2ccco2)c(OC)c1`, for which the inhibition is 10.4%.

With `CCOc1ccccc1N(C(=O)c1snc(C(N)=O)c1N)C(C(=O)NCc1ccccc1)c1ccc(O)cc1` (stereo not given), the inhibition is 11.4%.

With `CCOc1cc(/C=N/NC(=O)c2cccc([N+](=O)[O-])c2)ccc1OS(=O)(=O)c1ccccc1`, the inhibition is -5.88%.

In the case of `OCCC1CN(C2CSCCSC2)CCN1Cc1ccccc1` (stereo not given), the inhibition is -6.56%.

As to `CN1CCN(c2ccc(CNS(=O)(=O)c3ccc(F)cc3Cl)cc2)CC1`, the inhibition was -10.3%.

For `Cc1nc(SCC(=O)NCc2ccccc2)c2c(=O)n(C)c(=O)n(C)c2n1`, the inhibition is -13.1%.

As to `COc1ccccc1NS(=O)(=O)c1cccc(C(=O)N/N=C/c2c(CO)cnc(C)c2O)c1`, the inhibition was 17.7%.

As to `O=C(N/N=C/c1ccccn1)c1cccc(S(=O)(=O)N2CCCC2)c1`, the inhibition was -3%.

On to `Cc1ncc(CO)c(/C=N/NC(=O)c2ccccc2Br)c1O`, for which the inhibition is 18.5%.

Take `Cc1ncc(CO)c(/C=N/NC(=O)c2ccoc2C)c1O`: the inhibition was 7.34%.

Turning to `COc1ccc(C(=O)N/N=C/c2c(CO)cnc(C)c2O)cc1`, the inhibition was 21.8%.

Consider `Cc1ncc(CO)c(/C=N/NC(=O)c2ccc(O)cc2)c1O`, for which the inhibition was 15.5%.

On to `CC(C)C(NC(=O)C1CC(=O)N(Cc2ccccc2)C1)c1nc2ccccc2[nH]1` (stereo not given), for which the inhibition is -13.6%.

As to `O=C(c1cc2ccccc2c(=O)o1)N1CCCCCC1`, the inhibition is -12.3%.

With `Cc1cc(N2CCOCC2)ccc1/C=C1\NC(=O)N(Cc2ccccc2F)C1=O`, the inhibition was -4.62%.

As for `CC(=O)Nc1nc(CCl)cs1`, the inhibition is -0.43%.

Take `O=C(O)c1cc2ccccc2c(N=Nc2cccnc2)c1O`: the inhibition is 16.2%.

As to `Oc1[nH]c2ccccc2c1N=Nc1ccccc1F`, the inhibition was -4.52%.

`O=C(O)c1cc(N=Nc2c(O)ccc3ccccc23)cc(C(=O)O)c1`: the inhibition is 13.6%.

Take `NS(=O)(=O)c1ccc(N=Nc2c(O)ccc3ccccc23)cc1`: the inhibition was 7.02%.

Turning to `Oc1ccc(N=Nc2ccc3ccccc3c2)cc1`, the inhibition is 3.88%.

For `Cn1c(O)c(N=Nc2ccc(F)cc2)c2ccccc21`, the inhibition is -0.89%.

With `O=S(=O)(O)c1cccc(N=Nc2c(O)ccc3ccccc23)c1`, the inhibition is 22.8%.

`NS(=O)(=O)c1ccc(N=Nc2c(O)c(C(=O)O)cc3ccccc23)cc1`: the inhibition is 14%.

Turning to `Cc1ccccc1C(=O)N=c1sccn1C`, the inhibition was -5.97%.

Regarding `O=C(NC1CCCCC1)c1c(O)nc2sccn2c1=O`, the inhibition was 0.11%.

With `O=C(COc1ccccc1Cl)Nc1ccccc1C(=O)Nc1cccc(C(=O)O)c1`, the inhibition was 1.12%.

For the compound `COc1ccc(-c2cc(C(=O)Nc3cccc(S(=O)(=O)NCc4ccco4)c3)c3ccccc3n2)cc1OC`, the inhibition was -2.45%.

As to `COc1ccccc1C(=O)N/C(=C\c1ccc(Br)cc1)C(=O)NCCO`, the inhibition is -1.68%.

Turning to `COC(=O)N/N=C(\C)c1ccc(C)c([N+](=O)[O-])c1`, the inhibition is 2.68%.

Regarding `CCC(CC)C(=O)Nc1nnc(S(=O)(=O)Nc2ccccc2C)s1`, the inhibition was -5.98%.

For `O=C(COc1ccccc1)NCC(=O)N/N=C/c1ccco1`, the inhibition was 8.38%.

In the case of `O=C(Nc1ccccc1N1CCOCC1)c1cccc(Oc2ccccc2)c1`, the inhibition was 5.8%.

With `CCCCn1c(O)c(N=Nc2ccccn2)c2ccccc21`, the inhibition was -1.48%.

On to `Oc1[nH]c2ccccc2c1N=Nc1ccccn1`, for which the inhibition is -23.1%.

Regarding `CN(C)S(=O)(=O)c1ccc(Cl)c(C(=O)NNC(=O)Cc2nc3ccccc3n2C)c1`, the inhibition was -3.93%.

On to `CCOc1ccc(N2C(=O)c3ccccc3C2=O)cc1`, for which the inhibition was 5.19%.

For the compound `CCO/C=C1\C(=O)N(c2ccccc2)C(=O)c2ccccc21`, the inhibition was 4.03%.

Consider `CCO/C=C1/C(=O)N(c2ccc(OC)cc2)C(=O)c2ccccc21`, for which the inhibition is 1.21%.

With `Cc1cc(C)nc(NS(=O)(=O)c2ccc(N3C(=O)c4ccccc4C3=O)cc2)n1`, the inhibition was -5.14%.

In the case of `Cc1[nH]c2ccccc2c1C(=O)C(=O)N1CCCc2ccccc21`, the inhibition was -5.75%.

For the compound `Cc1cc(N(CCO)CCO)ccc1C(c1ccc(N(CCO)CCO)cc1C)c1ccccc1Cl`, the inhibition is 19.6%.

In the case of `Nc1ccc(N(CCO)CCO)cc1`, the inhibition was 11.7%.

For the compound `O=C1CCC(C(=O)N2CCSCC2)CN1CCc1ccccc1` (stereo not given), the inhibition is 5.31%.

For `CCOC(=O)C1=C(Cc2ccc(Cl)cc2)C(=O)c2ccccc2C1=O`, the inhibition was 21.1%.

Consider `CCOC(=O)C1=C(Cc2ccc(F)cc2)C(=O)c2ccccc2C1=O`, for which the inhibition was 19.2%.

`N#Cc1c(N)nc2c(c1-c1ccc(F)cc1)CCC2`: the inhibition is 0.84%.

As to `C[C@H](C(=O)NCc1ccccc1)C(=O)c1ccccc1`, the inhibition was 8.83%.

Regarding `COc1ccc(-c2csc(N(CCc3ccc(OC)c(OC)c3)C(=O)COc3ccccc3)n2)cc1`, the inhibition is 1.44%.

In the case of `CC(C)CCn1nnnc1C(c1ccc(F)cc1)N1CCC(C(N)=O)CC1` (stereo not given), the inhibition was -2.77%.

As to `CC(=O)c1ccc(-c2ccccc2)cc1`, the inhibition was 7.71%.

As to `O=C(NCc1cccs1)C1CCN(c2nccs2)CC1`, the inhibition is 5.59%.

Source of the values: PubChem BioAssay AID504329 (Southern Research Specialized Biocontainment Screening …, 2011).
